The full data set covers some 7,900 targets. This sample favours those with a hit. About 0.6% of all pairs of compound and target were hits.
Columns and labels:
Assay in all cases: log2 fold change, soluble protein after heating vs DMSO (PISA); higher = thermal stabilisation; K562 cells, 10 uM, 30 min; active = over 0.2 and 3.5 SD of the protein, either way, in both replicates (recomputed)
[1] = compound: CN1CCN(CCOc2cc(OC3CCOCC3)c3c(Nc4c(Cl)ccc5c4OCO5)ncnc3c2)CC1 [saracatinib]
Summary of the method: (§1)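 K562 cells at 2×10^6 cells/mL were given 10 μM compound for 30 min. Aliquots then went through 3 min of heating across 48°C-58°C, were pooled, and were extracted in PBS with 0.5% NP-40 at 4°C, and the supernatant after 21,000xg for 90 min was quantified by TMTpro 16plex LC-MS/MS with channel sums equalised. Thermal stability relative to control samples, from duplicates, is given as log2 fold change.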

[2] = compound: CN1CCN(c2nc(C3=C(c4c[nH]c5ccccc45)C(=O)NC3=O)c3ccccc3n2)CC1 [sotrastaurin]
Summary of the method: as §1

[3] = compound: CN1CC[C@H](c2c(O)cc(O)c3c(=O)cc(-c4ccccc4Cl)oc23)[C@H](O)C1 [alvocidib]
Summary of the method: as §1

[4] = compound: CN1CCc2c(c3ccccc3n2Cc2ccc(C(=O)NO)cc2)C1 [Tubastatin A]
Summary of the method: as §1

[5] = compound: CNC(=O)C1=CC=CC=C1NC2=NC(=NC=C2Cl)NC3=C(C=C(C=C3)N4CCOCC4)OC
Summary of the method: as §1

[6] = compound: CNC(=O)c1ccc(Nc2ncc(C(F)(F)F)c(NCc3nccnc3N(C)S(C)(=O)=O)n2)cc1 [defactinib]
Summary of the method: as §1

[7] = compound: CNCc1ccc(-c2[nH]c3cc(F)cc4c3c2CCNC4=O)cc1 [rucaparib]
Summary of the method: as §1

[8] = compound: CNc1nc(-c2ccc3c(N)n[nH]c3c2)cc(N2C[C@@H](C(=O)NC3CCCCC3)CC[C@H]2C)n1
Summary of the method: as §1

[9] = compound: COC(=O)N[C@@H](C)CNc1nccc(-c2cn(C(C)C)nc2-c2cc(Cl)cc(NS(C)(=O)=O)c2F)n1 [encorafenib]
Summary of the method: as §1

[10] = compound: COC(=O)[C@H](CCSC)NC(=O)C1=C(C=C(C=C1)NC[C@H](CS)N)C2=CC=CC=C2
Summary of the method: as §1

Measured: log2 fold change

SSRP1 (UniProt Q08945)
active: [6] -0.23
inactive: [1] 0.01 | [2] -0.049 | [3] -0.157 | [4] 0.099 | [5] -0.052 | [7] -0.038 | [8] -0.045 | [9] 0.048 | [10] -0.05

SLC25A4 (UniProt P12235)
Sequence of UniProt P12235 (P12235 whole entry, looked up): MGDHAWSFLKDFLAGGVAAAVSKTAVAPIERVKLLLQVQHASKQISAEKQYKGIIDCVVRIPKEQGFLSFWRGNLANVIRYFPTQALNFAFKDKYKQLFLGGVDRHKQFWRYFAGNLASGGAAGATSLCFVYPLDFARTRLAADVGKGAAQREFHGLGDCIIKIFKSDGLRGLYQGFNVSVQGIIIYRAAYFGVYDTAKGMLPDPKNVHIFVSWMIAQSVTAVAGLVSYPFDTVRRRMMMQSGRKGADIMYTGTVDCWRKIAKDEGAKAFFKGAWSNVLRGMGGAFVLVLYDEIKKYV
inactive: [1] -0.022 | [2] 0.029 | [3] 0.068 | [4] -0.138 | [5] 0.044 | [6] 0.012 | [7] -0.061 | [8] -0.026 | [9] -0.001 | [10] 0.019

TECR (UniProt Q9NZ01)
Sequence of UniProt Q9NZ01 (Q9NZ01 whole entry, looked up): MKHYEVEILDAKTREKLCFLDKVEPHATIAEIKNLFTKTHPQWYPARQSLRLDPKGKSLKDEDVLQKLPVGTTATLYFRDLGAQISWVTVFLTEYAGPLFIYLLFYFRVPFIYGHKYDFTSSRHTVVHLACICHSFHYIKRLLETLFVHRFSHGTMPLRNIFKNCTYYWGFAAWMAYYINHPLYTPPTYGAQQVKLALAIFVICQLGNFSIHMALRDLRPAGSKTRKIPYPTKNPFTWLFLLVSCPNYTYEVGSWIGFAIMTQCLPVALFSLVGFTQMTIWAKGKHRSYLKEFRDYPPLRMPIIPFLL
inactive: [1] -0.018 | [2] -0.007 | [3] -0.02 | [4] -0.035 | [5] -0.07 | [6] -0.022 | [7] 0.03 | [8] -0.017 | [9] 0.045 | [10] -0.028

TARS2 (UniProt Q9BW92)
inactive: [1] -0.004 | [2] -0.049 | [3] -0.041 | [5] 0.03 | [6] -0.033 | [7] 0.009 | [8] -0.098 | [9] 0.015 | [10] 0.039
active: [4] -0.357

TJP1 (UniProt Q07157)
inactive: [1] -0.049 | [2] -0.064 | [3] -0.114 | [4] 0.045 | [5] -0.099 | [6] -0.16 | [7] 0.018 | [8] 0.003 | [9] 0.029 | [10] -0.056

SLC38A9 (UniProt Q8NBW4)
inactive: [1] 0.053 | [2] -0.184 | [3] -0.024 | [4] -0.05 | [5] 0.025 | [6] -0.038 | [7] -0.048 | [8] -0.073 | [9] -0.001 | [10] 0.001

SMG1 (UniProt Q96Q15)
inactive: [1] -0.039 | [2] 0.041 | [3] -0.085 | [4] 0.014 | [5] 0.042 | [6] 0 | [7] 0.025 | [8] -0.12 | [9] 0.023 | [10] 0.017

STARD3 (UniProt Q14849)
Sequence of UniProt Q14849 (Q14849 whole entry, looked up): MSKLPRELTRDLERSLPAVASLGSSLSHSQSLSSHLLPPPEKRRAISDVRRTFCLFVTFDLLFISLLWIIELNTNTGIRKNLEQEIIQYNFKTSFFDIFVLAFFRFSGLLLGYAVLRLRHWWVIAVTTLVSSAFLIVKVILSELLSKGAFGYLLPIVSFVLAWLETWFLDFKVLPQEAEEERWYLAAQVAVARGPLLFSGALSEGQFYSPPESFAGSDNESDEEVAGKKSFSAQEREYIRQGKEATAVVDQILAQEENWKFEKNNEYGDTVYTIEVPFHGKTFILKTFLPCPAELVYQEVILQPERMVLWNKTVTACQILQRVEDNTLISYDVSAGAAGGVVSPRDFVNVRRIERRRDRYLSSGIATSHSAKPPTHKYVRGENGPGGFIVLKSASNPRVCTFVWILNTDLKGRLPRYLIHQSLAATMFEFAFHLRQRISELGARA
inactive: [1] -0.043 | [2] -0.028 | [3] 0.035 | [4] 0.013 | [5] -0.02 | [6] -0.035 | [8] 0.028 | [10] -0.014

TGFBR1 isoform 2 (UniProt P36897)
active: [1] 0.371
inactive: [2] 0.026 | [3] -0.009 | [4] 0.023 | [5] -0.045 | [6] 0.039 | [7] 0.096 | [8] 0.041 | [9] 0.041 | [10] -0.055

TMBIM1 (UniProt Q969X1)
inactive: [1] -0.147 | [2] 0.012 | [3] 0.207 | [4] 0.002 | [5] -0.042 | [6] 0.043 | [7] -0.009 | [8] -0.097 | [9] -0.223 | [10] 0.051

SRCAP (UniProt Q6ZRS2)
active: [4] -0.486
inactive: [1] 0.032 | [2] -0.045 | [3] -0.279 | [5] -0.069 | [6] -0.004 | [7] -0.058 | [8] -0.028 | [9] 0.009 | [10] -0.015

SNX15 (UniProt Q9NRS6)
inactive: [1] -0.039 | [2] -0.048 | [3] 0.133 | [4] 0.045 | [6] -0.177 | [7] -0.063 | [8] -0.043 | [9] 0.098 | [10] 0.025

TAF6L (UniProt Q9Y6J9)
Sequence of UniProt Q9Y6J9 (Q9Y6J9 whole entry, looked up): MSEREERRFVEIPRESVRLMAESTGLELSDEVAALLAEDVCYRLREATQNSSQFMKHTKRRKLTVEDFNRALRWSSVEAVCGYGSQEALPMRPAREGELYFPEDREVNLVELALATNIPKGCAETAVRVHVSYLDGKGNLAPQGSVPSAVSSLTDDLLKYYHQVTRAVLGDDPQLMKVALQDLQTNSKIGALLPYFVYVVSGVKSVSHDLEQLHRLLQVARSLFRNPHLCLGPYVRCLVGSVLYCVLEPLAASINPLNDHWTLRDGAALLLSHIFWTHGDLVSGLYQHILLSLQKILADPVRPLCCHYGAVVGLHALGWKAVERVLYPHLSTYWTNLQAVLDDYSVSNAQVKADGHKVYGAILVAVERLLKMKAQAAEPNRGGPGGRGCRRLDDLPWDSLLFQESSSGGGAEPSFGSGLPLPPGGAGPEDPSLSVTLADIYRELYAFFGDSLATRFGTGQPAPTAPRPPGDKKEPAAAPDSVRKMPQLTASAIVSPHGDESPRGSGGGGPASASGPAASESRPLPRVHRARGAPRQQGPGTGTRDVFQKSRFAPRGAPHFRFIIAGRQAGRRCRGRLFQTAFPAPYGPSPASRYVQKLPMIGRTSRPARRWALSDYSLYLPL
inactive: [1] 0.148 | [2] -0.2 | [3] -0.055 | [4] -0.012 | [5] -0.044 | [8] 0.035

TFRC (UniProt P02786)
inactive: [1] 0.008 | [2] 0.005 | [3] 0.01 | [4] -0.028 | [5] 0.029 | [6] -0.03 | [7] -0.003 | [8] -0.056 | [9] 0.019 | [10] -0.004

SP1 (UniProt P08047)
inactive: [1] 0.022 | [2] 0.016 | [3] 0.023 | [4] -0.054 | [5] -0.015 | [6] 0.01 | [7] 0.066 | [8] -0.023 | [9] -0.019 | [10] 0.025

STK11IP (UniProt Q8N1F8)
Sequence of UniProt Q8N1F8 (Q8N1F8 whole entry, looked up): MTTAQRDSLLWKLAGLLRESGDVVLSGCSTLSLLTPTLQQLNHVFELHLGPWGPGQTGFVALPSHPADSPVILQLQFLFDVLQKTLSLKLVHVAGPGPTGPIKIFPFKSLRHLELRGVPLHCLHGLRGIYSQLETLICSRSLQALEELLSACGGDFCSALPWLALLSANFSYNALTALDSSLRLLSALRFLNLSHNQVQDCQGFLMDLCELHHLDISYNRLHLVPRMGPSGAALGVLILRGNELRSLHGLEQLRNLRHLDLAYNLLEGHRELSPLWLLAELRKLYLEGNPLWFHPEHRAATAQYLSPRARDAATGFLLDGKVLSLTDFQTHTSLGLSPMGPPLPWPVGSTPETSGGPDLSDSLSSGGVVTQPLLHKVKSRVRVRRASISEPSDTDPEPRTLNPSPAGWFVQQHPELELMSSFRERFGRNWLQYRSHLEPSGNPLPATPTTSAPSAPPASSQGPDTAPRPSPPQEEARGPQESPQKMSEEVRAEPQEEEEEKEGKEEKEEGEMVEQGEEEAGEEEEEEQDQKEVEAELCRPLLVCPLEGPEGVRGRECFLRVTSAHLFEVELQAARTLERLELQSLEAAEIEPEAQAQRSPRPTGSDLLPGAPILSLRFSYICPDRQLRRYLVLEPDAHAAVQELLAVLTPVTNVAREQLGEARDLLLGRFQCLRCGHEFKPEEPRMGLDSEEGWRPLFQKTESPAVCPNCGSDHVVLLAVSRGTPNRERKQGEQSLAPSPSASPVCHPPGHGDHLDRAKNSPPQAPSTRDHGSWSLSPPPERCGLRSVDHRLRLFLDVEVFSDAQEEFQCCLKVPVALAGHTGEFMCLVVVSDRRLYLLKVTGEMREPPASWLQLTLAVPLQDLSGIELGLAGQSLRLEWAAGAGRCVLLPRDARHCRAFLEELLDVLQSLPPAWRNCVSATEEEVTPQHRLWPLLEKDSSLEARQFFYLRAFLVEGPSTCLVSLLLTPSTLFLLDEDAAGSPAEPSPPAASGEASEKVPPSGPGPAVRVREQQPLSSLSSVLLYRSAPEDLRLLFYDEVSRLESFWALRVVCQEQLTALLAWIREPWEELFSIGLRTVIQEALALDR
inactive: [1] 0.001 | [2] -0.138 | [3] -0.184 | [4] 0.084 | [5] 0.097 | [6] -0.074 | [7] 0.1 | [8] -0.039 | [9] 0.265 | [10] 0.007

SLC25A42 (UniProt Q86VD7)
inactive: [1] 0.105 | [2] 0.023 | [3] 0 | [4] -0.032 | [5] 0.005 | [6] 0.101 | [7] 0.021 | [8] 0.035 | [9] -0.067 | [10] 0.083

SNRNP40 (UniProt Q96DI7)
inactive: [1] 0.068 | [2] -0.01 | [3] 0.143 | [4] -0.092 | [5] 0.045 | [6] 0.128 | [7] 0.012 | [8] -0.03 | [9] 0.039 | [10] -0.034

TANGO6 (UniProt Q9C0B7)
Sequence of UniProt Q9C0B7 (Q9C0B7 whole entry, looked up): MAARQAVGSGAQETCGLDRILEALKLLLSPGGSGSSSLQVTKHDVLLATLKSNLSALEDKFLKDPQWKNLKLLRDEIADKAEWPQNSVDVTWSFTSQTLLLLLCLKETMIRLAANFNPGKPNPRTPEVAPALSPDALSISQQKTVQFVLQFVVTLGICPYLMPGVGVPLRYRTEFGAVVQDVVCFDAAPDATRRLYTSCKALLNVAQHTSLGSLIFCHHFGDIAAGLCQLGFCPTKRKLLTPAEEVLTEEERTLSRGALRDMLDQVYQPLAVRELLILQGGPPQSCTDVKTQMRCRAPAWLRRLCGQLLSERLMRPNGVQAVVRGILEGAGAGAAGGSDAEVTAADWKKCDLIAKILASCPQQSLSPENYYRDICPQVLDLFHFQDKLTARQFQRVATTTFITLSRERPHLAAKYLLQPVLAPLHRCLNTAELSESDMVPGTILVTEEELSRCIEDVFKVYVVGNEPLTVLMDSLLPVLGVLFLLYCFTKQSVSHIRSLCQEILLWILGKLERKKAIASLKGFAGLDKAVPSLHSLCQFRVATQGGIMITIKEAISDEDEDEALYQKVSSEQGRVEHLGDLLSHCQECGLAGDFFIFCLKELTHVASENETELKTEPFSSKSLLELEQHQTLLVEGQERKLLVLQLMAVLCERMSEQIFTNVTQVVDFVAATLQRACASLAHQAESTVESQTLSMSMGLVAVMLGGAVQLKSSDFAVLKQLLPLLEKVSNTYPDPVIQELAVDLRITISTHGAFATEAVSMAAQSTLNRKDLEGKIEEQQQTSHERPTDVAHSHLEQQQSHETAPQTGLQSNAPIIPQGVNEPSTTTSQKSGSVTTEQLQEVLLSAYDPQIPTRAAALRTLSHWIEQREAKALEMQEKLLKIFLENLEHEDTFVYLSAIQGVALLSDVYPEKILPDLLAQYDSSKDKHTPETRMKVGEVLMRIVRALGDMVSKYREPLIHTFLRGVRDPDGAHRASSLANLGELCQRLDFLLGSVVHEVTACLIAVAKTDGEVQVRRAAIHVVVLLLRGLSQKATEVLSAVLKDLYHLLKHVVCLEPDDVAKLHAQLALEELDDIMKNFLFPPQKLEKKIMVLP
inactive: [1] -0.09 | [2] -0.135 | [3] -0.084 | [4] 0.116 | [5] -0.077 | [7] 0.586 | [8] 0.037 | [9] 0.001

TMBIM6 isoform 2 (UniProt P55061)
inactive: [1] 0.08 | [2] -0.029 | [3] -0.027 | [4] 0.062 | [5] -0.004 | [6] -0.007 | [7] -0.065 | [8] -0.006 | [9] -0.005 | [10] 0.039

SLC9A6 isoform 2 (UniProt Q92581)
Sequence of UniProt Q92581 (Q92581 whole entry, looked up): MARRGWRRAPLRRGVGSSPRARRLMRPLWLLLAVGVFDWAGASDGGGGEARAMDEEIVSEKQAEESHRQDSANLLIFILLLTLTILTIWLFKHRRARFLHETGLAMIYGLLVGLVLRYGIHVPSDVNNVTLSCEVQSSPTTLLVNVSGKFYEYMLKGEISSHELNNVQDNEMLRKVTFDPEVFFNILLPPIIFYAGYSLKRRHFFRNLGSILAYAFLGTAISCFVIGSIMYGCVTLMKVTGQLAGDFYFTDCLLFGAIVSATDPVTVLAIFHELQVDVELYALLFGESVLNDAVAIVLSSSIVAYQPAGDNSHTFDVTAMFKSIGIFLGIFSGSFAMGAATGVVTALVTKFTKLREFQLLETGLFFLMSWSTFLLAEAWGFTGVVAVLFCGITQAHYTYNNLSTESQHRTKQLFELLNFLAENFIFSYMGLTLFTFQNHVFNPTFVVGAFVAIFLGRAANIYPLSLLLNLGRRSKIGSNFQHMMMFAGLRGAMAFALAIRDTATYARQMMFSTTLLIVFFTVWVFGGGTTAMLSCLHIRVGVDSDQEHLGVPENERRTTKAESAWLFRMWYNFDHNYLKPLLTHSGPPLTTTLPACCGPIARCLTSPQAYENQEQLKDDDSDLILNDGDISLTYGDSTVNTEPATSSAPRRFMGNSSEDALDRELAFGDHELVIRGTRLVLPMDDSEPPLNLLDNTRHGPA
inactive: [1] 0.06 | [2] 0.048 | [3] -0.016 | [4] -0.027 | [5] 0.001 | [6] -0.027 | [7] -0.015 | [8] -0.07 | [9] 0.008 | [10] 0.053

SRSF10 (UniProt O75494)
inactive: [1] -0.002 | [2] 0.041 | [3] 0.338 | [4] -0.009 | [5] -0.053 | [6] 0.233 | [7] 0.314 | [8] 0.068 | [9] 0.133 | [10] 0.14

SLC27A1 (UniProt Q6PCB7)
inactive: [1] -0.007 | [2] 0.013 | [3] -0.203 | [4] -0.252 | [5] -0.011 | [6] 0.064 | [8] 0.146 | [10] -0.183

SMDT1 (UniProt Q9H4I9)
Sequence of UniProt Q9H4I9 (Q9H4I9 whole entry, looked up): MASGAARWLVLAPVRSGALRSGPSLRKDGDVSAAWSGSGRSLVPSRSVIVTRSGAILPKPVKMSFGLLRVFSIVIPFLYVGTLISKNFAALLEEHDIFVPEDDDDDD
inactive: [1] 0.092 | [2] -0.077 | [3] -0.005 | [4] 0.035 | [6] 0.014 | [7] 0.057 | [8] -0.064 | [9] 0.011 | [10] 0.003

SLC35B1 isoform 2 (UniProt P78383)
inactive: [1] 0.036 | [2] -0.03 | [3] 0.031 | [4] 0.037 | [5] -0.003 | [6] 0.026 | [7] -0.051 | [8] 0.011 | [9] 0.132 | [10] -0.127

SLC25A38 (UniProt Q96DW6)
inactive: [1] 0.076 | [2] -0.027 | [3] -0.117 | [4] -0.035 | [5] -0.015 | [6] 0.046 | [7] -0.002 | [8] 0.026 | [9] 0.016 | [10] -0.057

STK39 (UniProt Q9UEW8)
inactive: [1] -0.014 | [2] -0.017 | [3] 0.013 | [4] 0.009 | [5] -0.045 | [6] -0.015 | [7] 0.014 | [8] -0.008 | [9] 0.039 | [10] 0.056

SPTBN1 (UniProt Q01082)
inactive: [1] -0.019 | [3] -0.03 | [4] 0.042 | [5] 0.048 | [6] -0.125 | [7] 0.084 | [8] -0.047 | [9] 0.064 | [10] -0.057
active: [2] -0.224

STAM2 (UniProt O75886)
inactive: [1] -0.093 | [2] -0.011 | [3] -0.097 | [4] -0.014 | [5] 0.035 | [6] -0.095 | [7] -0.035 | [8] -0.02 | [9] 0.027 | [10] -0.019

SLC7A6OS (UniProt Q96CW6)
Sequence of UniProt Q96CW6 (Q96CW6 whole entry, looked up): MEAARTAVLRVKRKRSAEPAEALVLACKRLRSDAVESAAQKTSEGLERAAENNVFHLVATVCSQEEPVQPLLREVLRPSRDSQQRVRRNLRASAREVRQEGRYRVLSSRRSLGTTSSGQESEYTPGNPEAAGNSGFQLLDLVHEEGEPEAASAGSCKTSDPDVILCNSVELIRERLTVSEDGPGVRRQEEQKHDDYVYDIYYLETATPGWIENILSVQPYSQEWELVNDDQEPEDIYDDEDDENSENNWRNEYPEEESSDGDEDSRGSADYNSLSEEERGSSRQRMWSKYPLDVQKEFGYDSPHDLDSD
inactive: [1] 0.14 | [2] 0.008 | [3] 0.024 | [4] -0.001 | [5] 0.031 | [6] -0.144 | [7] -0.05 | [8] -0.078 | [9] -0.004 | [10] 0.06

TIAL1 isoform 2 (UniProt Q01085)
inactive: [1] 0.015 | [2] 0.025 | [3] 0.036 | [4] -0.052 | [5] -0.019 | [6] 0.077 | [7] 0.066 | [8] -0.042 | [9] -0.034 | [10] -0.014
